Screens (PubChem)
SW480 rereplic = induces DNA re-replication in SW480 colon adenocarcinoma cells. SW480 DNA re-replication, Hoechst DNA content imaging, 48 h. hit rate 1.8% among 340,000. Potency, µM (titrated, usually from 46.1 µM), for the others: at the top dose re-replication activation, usual class: activators; also: % of control where 0% means no effect; nearly all actives have a fitted effect of over 55% in size
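Hoechst fluorescence of nuclei (405 nm excitation, 500-530 nm emission) measured by plate-scanning imager after 48 hr compound exposure at 37 C; re-replication scored as increased number of nuclei with elevated intensity.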
RORgamma inh = ROR gamma (mouse) transcription inhibition | Drosophila S2 Gal4-RORgamma UAS-luciferase reporter, 20 h | P51450 | hit rate 5.4% among 310,000 | Potency, µM (series often up to 53.6 µM), without a hit: at the top dose activity change, negative = inhibition, most hits filed as inhibitors | AID 2551; also: % is scaled to controls: 0 for no effect and ±100 for the full control effect; nearly all actives have a fitted effect of over 60% in size
Target sequence (P51450 whole entry, looked up, the tested form may be a part): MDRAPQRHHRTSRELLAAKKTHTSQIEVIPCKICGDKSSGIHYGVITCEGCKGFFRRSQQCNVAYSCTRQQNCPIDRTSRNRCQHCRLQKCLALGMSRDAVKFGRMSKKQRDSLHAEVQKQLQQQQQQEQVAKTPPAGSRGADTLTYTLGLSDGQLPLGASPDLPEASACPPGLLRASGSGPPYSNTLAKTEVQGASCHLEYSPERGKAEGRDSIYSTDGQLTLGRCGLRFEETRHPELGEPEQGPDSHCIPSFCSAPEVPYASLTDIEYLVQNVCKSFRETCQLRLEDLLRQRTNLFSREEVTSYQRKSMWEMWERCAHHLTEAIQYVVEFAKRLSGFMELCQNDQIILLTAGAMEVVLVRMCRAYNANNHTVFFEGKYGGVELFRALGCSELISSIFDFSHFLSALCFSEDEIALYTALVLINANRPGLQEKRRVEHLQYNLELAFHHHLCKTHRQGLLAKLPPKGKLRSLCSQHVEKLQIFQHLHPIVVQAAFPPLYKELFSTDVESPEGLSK
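In this cell-based reporter format, copper sulfate (700 uM final) drives Gal4–ROR gamma fusion expression from a metallothionein promoter in Drosophila Schneider cells; compounds preincubated 1 hr, reporter read after 20 hr at ambient temperature.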
Gal4-VP16 FLuc = inhibits Gal4-VP16 luciferase reporter, ROR gamma counter-screen; Potency, µM (doses to about 53.6 µM), for the others: at the top dose activity, negative = inhibition, actives largely listed as inhibitors; hit rate 3.5% among 310,000; Drosophila S2 Gal4-VP16 UAS-luciferase, luminescence, 20 h;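 also: Gal4-VP16 expression switched on by copper sulfate through the metallothionein promoter; % is scaled to controls: 0 for no effect and ±100 for the full control effect; nearly all actives have a fitted effect of over 50% in size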
MCF10A rereplic = inducers of DNA re-replication in MCF 10A breast cells; MCF 10A DNA re-replication, Hoechst nuclear intensity, 48 h; Potency, µM (top dose mostly 46.1 µM), for the others: top-dose activity, positive = re-replication, most hits filed as activators; hit rate 2.9% among 350,000; also: % of control where 0% means no effect; nearly all actives have a fitted effect of over 50% in size
KB-3-1 tox = kills parental KB-3-1 adenocarcinoma cells; Potency, µM (series often up to 46.1 µM), most hits filed as cytotoxic; KB-3-1 viability, CellTiter-Glo ATP luminescence, 72 h; hit rate 1.4% among 400,000; also: % is scaled to controls: 0 for no effect and ±100 for the full control effect; nearly all actives have a fitted effect of over 60% in size
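Cytotoxicity in the drug-sensitive parental line KB-3-1 was scored as loss of CellTiter-Glo luminescence following 72 h incubation with compound. Values come from curve fitting of normalized concentration-response data.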
KB-V1 MDR tox = kills drug-selected multidrug resistant KB-V1 cells. Potency, µM (titrated, usually from 46.1 µM), actives largely listed as cytotoxic. hit rate 3.4% among 400,000. KB-V1 MDR cells viability, CellTiter-Glo, 72 h. AID 1347076; also: % is scaled to controls: 0 for no effect and ±100 for the full control effect; nearly all actives have a fitted effect of over 60% in size
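qHTS viability screen in drug-selected KB-V1 MDR cells: 72 h compound treatment at 37 degrees C, ATP luminescence end point.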
* = called active by the depositor; i = inactive; ? = inconclusive; / = no result given; [ ] = another dose, or the depositor's remark. Compounds with a hit are over-represented: about 10% of the library has one in this group of screens. Calls follow the shape of the dose curve; as a rule, active = well fitted curve in the direction sought with a large enough effect; inconclusive = small, poorly fitted or top-dose-only effect, or another doubt; inactive = no such curve, though single readings can be large; an effect the other way counts as inactive or inconclusive. Potency is read from the fitted curve at half-maximal effect.

SMILES | SW480 rereplic | RORgamma inh | Gal4-VP16 FLuc | MCF10A rereplic | KB-3-1 tox | KB-V1 MDR tox
O=C(CCCN1C(=O)/C(=C\c2ccccc2)SC1=S)Nc1cccc(C(=O)O)c1 | 6% | 0% | -26% | -6% | i | i
CSCCC(NS(=O)(=O)c1ccc2c(c1)OCCO2)C(=O)N(C)Cc1ccc(C)cc1 (centres undefined) | 18% | 29% | -12% | ? | i | ?
Nc1cccc2c1C(=O)N(C(=O)c1ccco1)C2=O | 15% | 7% | 2% | 8% | ? | i
CNC1C(OC2C(O[C@@H]3C(O)C(O)[C@@H](N=C(N)N)C(O)C3N=C(N)N)OC(C)[C@@]2(O)CO)OC(CO)C(O)C1O (some centres undefined) | -4% | -4% | 4% | -2% | / | /
COc1ccccc1N1CCN(C(=S)NC(=O)/C=C/c2ccccc2)CC1 | -6% | 0.89µM* | 7.1µM* | 5% | i | i
COc1cccc(CNCCc2c[nH]c3ccccc23)c1OCc1ccc(F)cc1 | ? | ? | ? | ? | ? | 16µM*
COc1ccccc1NC(=O)CN1C(=O)C2(SCC(=O)N2c2ccc(F)c(F)c2)c2ccccc21 (centres undefined) | / | / | / | / | ? | i
O=C(CSc1nnc(-c2ccc(Cl)s2)o1)N1CCOCC1 | / | -20% | -22% | / | / | /
COC(=O)C1(C)C=CC2(CCCCC2)N1C(=O)c1ccccc1 (centres undefined) | / | 10µM* | -4% | / | / | /
COc1ccc(Nc2nc3ccc(Cl)cc3n3nnnc23)cc1OC | / | / | / | / | i | i
COc1ccc2c(C)c(CCC(=O)NCc3ccc(C)cc3)c(=O)oc2c1 | / | / | / | / | i | i
O=C(CSc1nnc(COc2ccc(F)cc2)o1)N1c2ccccc2CCc2ccccc21 | 14% | 36% | 3% | ? | i | 6.5µM*
O=S(=O)(Nc1ncnc2scc(-c3ccc(F)cc3)c12)c1cc(F)ccc1F | ? | 99% | -1% | ? | ? | 18µM*
O=c1[nH][nH]c(=S)n1C1CCCCC1 | -28% | 11µM* | ? | -40% | i | i
COC(=O)c1cc(-c2c(-c3cc(OC)c(OC)c(OC)c3)noc2C)cc([N+](=O)[O-])c1 | 27% | -22% | -12% | ? | ? | i
NC(=O)c1ccccc1OCc1nnc(-c2ccccc2Br)o1 | 1% | -3% | ? | 4% | i | 18µM*
CCOCCCNC(=S)N1CCCN(c2nc3cc(C)c(C)cc3cc2C#N)CC1 | ? | -16% | 19% | ? | i | i
CN1CCN(C(=O)/C(=C/c2ccccc2)c2ccccc2)CC1 | -1% | 0% | -2% | 1% | ? | i
CCOC(=O)C1=C(NC(=S)NC(=O)c2ccccc2)c2ccccc2CC1C(C)C (centres undefined) | ? | 4µM* | 3%[0.365 µM] | ? | ? | ?
CCOC(=O)c1c(NC(=O)C(=O)N/N=C/c2ccc(O)c(OC)c2)sc2c1CCCCC2 | 1% | 20% | -23% | ? | i | ?
CCOC(=O)c1ccc(NC(=O)CC2C(=O)N(c3ccccc3)C(=O)N2C2CCCCC2)cc1 (centres undefined) | / | / | / | / | i | i
CNc1cc(C)nc(N2CCOCC2)n1 | -16% | 10% | 7% | 1% | i | i
CCOC(=O)/C=c1\s/c(=C\c2ccc(C(F)(F)F)cc2)c(=O)n1CC(=O)NCc1ccco1 | 2.3µM* | -13% | -23% | 23µM* | i | i
O=C(NC(=S)NCCN1CCOCC1)c1cccc(Cl)c1 | -4% | 11µM* | ? | 2% | i | ?
O=C(NNc1nc(-c2ccccc2)cs1)c1ccco1 | 18µM* | 3.5µM* | 5µM* | 3% | i | i
SMILES | SW480 rereplic | RORgamma inh | Gal4-VP16 FLuc | MCF10A rereplic | KB-3-1 tox | KB-V1 MDR tox
COc1ccc2c(c1)c1c(c(=O)n(Cc3ccccc3)c(=O)n1Cc1ccccc1Cl)n2C | / | / | / | / | i | i
Nc1c(Cl)cc2c(c1Oc1ccccc1)C(=O)c1ccccc1C2=O | ? | -33% | -3% | 13µM* | i | ?
C=C(C(C)=O)C(O)c1ccco1 (centres undefined) | / | 36% | 7% | / | / | /
CCN(c1ccccc1)S(=O)(=O)c1ccc(C(=O)Oc2ccc(C(C)=O)cc2)cc1 | -175% | ? | 10µM* | -1% | i | i
CCOC(=O)C1CCN(CC(C)(C)NS(=O)(=O)c2ccc(Cl)cc2)CC1 | 10% | -5% | 10% | 15µM* | i | i
COC(=O)[C@@H]1C[C@H]1[C@@H](NC(=O)Oc1ccc(F)cc1)c1ccccc1 | / | 29% | -5% | / | / | /
O=[N+]([O-])C(=C1Nc2ccccc2N1)C(Cl)=C(Cl)Cl | 58% | 11µM* | ? | ? | ? | i
Cc1cccc(NC(=S)NN(Cc2ccccc2)c2ccccc2)c1C | -1%[9.22 µM] | 3.5µM* | 3.5µM* | 23% | ? | ?
CCOC(=O)C1=C(C)C(c2ccccc2OC)NC(=S)N1 (centres undefined) | 0% | 2.8µM* | 0% | 3% | i | 23µM*
S=c1[nH]nc(Cc2ccccc2)n1-c1cccc2ccccc12 | 7% | 4µM* | ? | -29% | i | i
CCOC(=O)/C=c1/s/c(=C/c2ccc3cc(OC)ccc3c2)c(=O)n1CC(=O)NCc1ccc2c(c1)OCO2 | ? | / | / | 1.5µM* | ? | i
Cc1ccc(-n2ncc(C(=O)Nc3ccc4c(c3)OCCO4)c2C2CCN(C(=O)OC(C)(C)C)CC2)cc1C | / | / | / | / | i | i
C/C(Cc1ccccc1)=N\NC(=O)c1ccccn1 | 3% | 1% | 1% | -3% | i | ?
Cc1ccccc1-c1cncnc1NCc1cccnc1 | / | 0% | -1% | / | / | /
Clc1ccc(OCc2nc(-c3ccccn3)no2)c(Br)c1 | -12% | ? | ? | 17% | i | i
CC/C(=N\NC(N)=O)c1ccc(OC)c(OC)c1 | -16% | 5% | 1% | 9% | i | ?
O=C(/C=C/c1cccc(O)c1)c1ccc(N2CCOCC2)cc1 | ? | 3.5µM* | ? | 7% | ? | i
Nc1ccc(O)cc1C(=O)OCC(=O)c1ccc(C2CCCCC2)cc1 | 9.2µM* | 7.1µM* | ? | 23µM* | i | i
FC(F)Oc1ccc(NC(=S)Nn2cnnc2)cc1 | ? | -25% | -14% | -3% | i | i
Cc1ccc(-n2nc(C(=O)N(C)c3ccccc3Cl)c3c4ccccc4n(C)c3c2=O)cc1 | / | / | / | / | i | i
Cn1cc([N+](=O)[O-])c(C(=O)Nc2nc(-c3ccc(Cl)cc3)cs2)n1 | 5.8µM* | -15% | -6% | 5.2µM* | 6.5µM* | 13µM*
CC(=O)Nc1ccc(NC(=O)CN(C)S(=O)(=O)c2ccc3nc(C)sc3c2)cc1 | 18% | -9% | 3% | -8% | i | ?
COc1ccc(C(=O)Oc2c(CN3CCOCC3)cc(Cl)c3cccnc23)cc1 | ? | 6.3µM* | 6.3µM* | ? | 10µM* | ?
CSc1ccc(-c2nc(CSCC(=O)N3CCOCC3)c(C)o2)cc1 | -1% | 19% | -12% | 1% | ? | 5.2µM*
CCCCN(CCCC)CC(O)c1cc(Cl)cc2c1-c1ccc(Cl)cc1/C2=C/c1ccc(Cl)cc1 (centres undefined) | ? | -19% | ? | 10% | / | /
